According to PMC7819943, “Rice protein-binding microarrays: a tool to detect cis-acting elements near promoter regions in rice”:
Whole data set: some 68,000 sequences, median “fluorescence intensity (a.u.)” near 9,100, cut for the highest 2% near 16,000. The list comes from a sample in which the highest values are over-represented; it also holds similar and randomly drawn sequences.

molecular target: OsWRKY34 (Oryza sativa, UniProt Q0JBA9 1-250); experiment: protein-binding microarray (RPBM); PBS, 2% BSA, 51.3 ng/ul salmon testes DNA, 50 uM zinc acetate, 200 nM TF, 25 C, 1 h; high values mean tight binding; conditions: protein: recombinant; tags: N-terminal polyhistidine and DsRed monomer fusion (pET32a); label: CyDye5-dUTP incorporated in the synthesized complementary strand; 3' TTTTT single-stranded linker to array surface; dsDNA, one strand shown
How it was run: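 The binding signal for each feature is its fluorescence intensity in arbitrary units. An Axon 4000B scanner was used to read a custom Agilent array that had been made double-stranded with Cy5-dUTP primer extension, blocked with 2% BSA, incubated at 25 °C for 1 h with 200 nM protein in PBS, 2% BSA, salmon testes DNA and 50 µM zinc acetate, and washed. The protein was an N-terminal polyhistidine–DsRed transcription factor fusion from E. coli BL21-CodonPlus, purified on Ni–NTA.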

OsWRKY34, sequence (Q0JBA9 entry or part of it): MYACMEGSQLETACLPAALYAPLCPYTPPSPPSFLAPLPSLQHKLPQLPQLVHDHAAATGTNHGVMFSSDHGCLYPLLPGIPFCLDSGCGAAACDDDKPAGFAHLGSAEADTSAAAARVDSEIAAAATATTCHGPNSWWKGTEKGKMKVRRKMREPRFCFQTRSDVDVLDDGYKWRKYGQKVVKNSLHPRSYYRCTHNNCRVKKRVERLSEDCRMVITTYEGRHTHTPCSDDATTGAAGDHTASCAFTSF

| Sequence | binding signal |
| --- | --- |
| CCTCTTTATTCCATTAGCTTTTTTCATCTTCTGCTCCATCCGGAGTCACCTAGTGCAG | 10500 fluorescence intensity (a.u.) |
| CTTCTTCTTGTCCTGCGCAACCGATGGGCGGGTTCTTGATCGGAGTCACCTAGTGCAG | 18800 fluorescence intensity (a.u.) |
| TCTCGCTCGTTTTACCGCAGCATTTTGTTGTTGCTCTAGCCGGAGTCACCTAGTGCAG | 8620 fluorescence intensity (a.u.) |
| TACGAGCTTCTCCTCCTCCGCTGGTCATCATCCTACCTGTCGGAGTCACCTAGTGCAG | 8440 fluorescence intensity (a.u.) |
| TCCTTCCATCTCTCTGCTCACTTCACTTCACCTTCCAATGCGGAGTCACCTAGTGCAG | 9020 fluorescence intensity (a.u.) |
| GTCGCCGCCTCCTCCTCTCCATCTCCGCTGCTATTATTGCCGGAGTCACCTAGTGCAG | 12900 fluorescence intensity (a.u.) |
| TGCTTAGTTGCCCTACAACCTTTTTACAGGCTATATTTATCGGAGTCACCTAGTGCAG | 8110 fluorescence intensity (a.u.) |
| ATAGATGACGCTGTTGATTTTTTTCTCACATGTTTGACCACGGAGTCACCTAGTGCAG | 10400 fluorescence intensity (a.u.) |
| TCGCGTAGGGGAGGGGTGAAATATATTTTTTATGCCGGGCCGGAGTCACCTAGTGCAG | 18000 fluorescence intensity (a.u.) |
| AGATGGATGCTCTGCCCGCCGCCCTACCACCCTCTGCCATCGGAGTCACCTAGTGCAG | 8030 fluorescence intensity (a.u.) |
| CTTTTTATCTCAAATTTGAAAACTTTCAACTTGGATTTGACGGAGTCACCTAGTGCAG | 8520 fluorescence intensity (a.u.) |
| ATTGTTTTTATAGGGGAGGGGAGGCGGGATCGAGCCCGGGCGGAGTCACCTAGTGCAG | 15100 fluorescence intensity (a.u.) |
| GAGTAGGATGGGGTTTGATTTTGGGGTTCGTGGGGTCGAGCGGAGTCACCTAGTGCAG | 17100 fluorescence intensity (a.u.) |
| ACTTTTTAGTGCGTATTTGACTATTCGTCTTATTTAAAAACGGAGTCACCTAGTGCAG | 9800 fluorescence intensity (a.u.) |
| CGTGGCCCATCTCCAATTCTCCAGTTGCTTCCTTTTCGTTCGGAGTCACCTAGTGCAG | 12600 fluorescence intensity (a.u.) |
| ATAATAATATTTTTCACCTATGCCATACTTCTTTTGTCAACGGAGTCACCTAGTGCAG | 8040 fluorescence intensity (a.u.) |
| CGCCTGTCAAATCCTAGTCAGGGAATCTGTCTTCCATCTACGGAGTCACCTAGTGCAG | 9100 fluorescence intensity (a.u.) |
| GCGGCCGGCCGAGGGGTGGGAGCCGTCCGATCGCGGCGCGCGGAGTCACCTAGTGCAG | 8550 fluorescence intensity (a.u.) |
| TATAGGCCACTTGTGCCTCGGCTCACGTTGACCTGCCTTACGGAGTCACCTAGTGCAG | 8170 fluorescence intensity (a.u.) |
| GCCTCGACATGCGCGTCCGATTTATCCCCTTTTTTTTTTTCGGAGTCACCTAGTGCAG | 8470 fluorescence intensity (a.u.) |
| AGCTCATCACTTCTTCTTGCATGCATGCACTACCGTCGGCCGGAGTCACCTAGTGCAG | 10400 fluorescence intensity (a.u.) |
| CTCTATTCGTTTTTCATATTATAAGTCGTTTGACGTTTTTCGGAGTCACCTAGTGCAG | 9170 fluorescence intensity (a.u.) |

| Sequence | binding signal |
| --- | --- |
| GGTTGGTGGTGGAGGTGGTCAAGGCGGTGGTTTTGGAGCCCGGAGTCACCTAGTGCAG | 16400 fluorescence intensity (a.u.) |
| CTATAAATACACGACGTCTCTCCGCTGGCTTACACACAACCGGAGTCACCTAGTGCAG | 10100 fluorescence intensity (a.u.) |
| TTTGGGTGGTGGCAGTTGACAGAAGAGAGTGAGCACACAGCGGAGTCACCTAGTGCAG | 8270 fluorescence intensity (a.u.) |
| CTCTCCTCCTCCGTTCCTGACTCCACCACTCACATTCATTCGGAGTCACCTAGTGCAG | 13200 fluorescence intensity (a.u.) |
| GACACCGTTGACTTTTTAAGTACGTGTTTGACCATTCGTCCGGAGTCACCTAGTGCAG | 43700 fluorescence intensity (a.u.) |
| ACAGCTTAAAATTTCCTCCTCCGCCCAAAAACCCTCTCGACGGAGTCACCTAGTGCAG | 24300 fluorescence intensity (a.u.) |
| TGGTTGTGTTCTTGTTGGCTTATACCTTTTTTATGTTTTGCGGAGTCACCTAGTGCAG | 9260 fluorescence intensity (a.u.) |
| GTGGGCGTGGGCCCCGCGTCCTGTGGTGGTGGTGGGTGCTCGGAGTCACCTAGTGCAG | 9200 fluorescence intensity (a.u.) |
| CTCTTATAACCACTTCTTTTTAAATCATTTGTTTATATGTCGGAGTCACCTAGTGCAG | 10200 fluorescence intensity (a.u.) |
| CCAGTGAATTACATTTTTGCCCGATCCCGTCGCGAACTCCCGGAGTCACCTAGTGCAG | 8750 fluorescence intensity (a.u.) |
| GGTTTTTTTCCCGCTTATCCCACTTCTAGTCTATCTTTTTCGGAGTCACCTAGTGCAG | 19300 fluorescence intensity (a.u.) |
| AACTCTAATTTACTGTTGGTTGGTGCAATATCAGATGGATCGGAGTCACCTAGTGCAG | 8900 fluorescence intensity (a.u.) |
| GTCTCGCTTTCTCTCTCTAGGGTTTTTCCCCACTTTCGTTCGGAGTCACCTAGTGCAG | 13700 fluorescence intensity (a.u.) |
| GGAGGGGACGACGATGGTGGGGTGGGTGGTGTCCGGGGTGCGGAGTCACCTAGTGCAG | 19100 fluorescence intensity (a.u.) |
| TTGGTCAAAGTCAAACTGCTTTAAGTTTGACCAAGTTTGTCGGAGTCACCTAGTGCAG | 21500 fluorescence intensity (a.u.) |
| AATTCAACGCACGTCTCTTGTCCTGCACTTCTGCTATGCCCGGAGTCACCTAGTGCAG | 11000 fluorescence intensity (a.u.) |
| CTCCGGTGGGTCGGGTCTGGGCGGGGTGCGCGTGGGGATGCGGAGTCACCTAGTGCAG | 18200 fluorescence intensity (a.u.) |
| CACGCTTCGTCGTCGGATCGGGACGCCTTGCTGCCTCTGCCGGAGTCACCTAGTGCAG | 8170 fluorescence intensity (a.u.) |
| ATGGTGGCCGGTCTTTTTTCCTCTTCGCTCGATGCCAAAACGGAGTCACCTAGTGCAG | 8270 fluorescence intensity (a.u.) |
| TTGATTTTTTGTTGCAAAAGAATATTTTAATTCACTGCAACGGAGTCACCTAGTGCAG | 24300 fluorescence intensity (a.u.) |
| CTTAACGGCCCATTTATCTTGTCTCTCTGGCCCACCTGCACGGAGTCACCTAGTGCAG | 12300 fluorescence intensity (a.u.) |
